Results as given in PubChem BioAssay (NCI).
This is part of a sample that, as a whole, favours compounds with a hit. Of some 79,000 tested, about 15% had one in any assay. Activity calls are given as the source filed them. Rule as the data show it: active = growth inhibition above about 70%; inactive = the rest.

Key:
[1] = NCI Yeast Anticancer Drug Screen. Data for the rad52 strain (AID 147);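 also: 0% = growth of vehicle-treated control cultures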; settings: S. cerevisiae rad52 mutant growth inhibition, active compounds read high
Method in brief: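 Growth of repair-deficient yeast cells was compared between compound-treated and vehicle-treated cultures to give percent inhibition.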

[2] = NCI Yeast Anticancer Drug Screen. Data for the wt1 strain (AID 149);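 also: 0% = growth of vehicle-treated wt1 cultures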; settings: S. cerevisiae wt1 strain (SPY 50644) growth inhibition, active compounds read high
Method in brief: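 wt1 strain grown with compound or vehicle; inhibition taken from the growth difference.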

[3] = NCI Yeast Anticancer Drug Screen. Data for the rad50EPP+ strain (AID 151);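 also: 0% = growth of vehicle-treated control cultures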; settings: S. cerevisiae rad50 mutant strain, active compounds read high
Method in brief: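 Measured: growth inhibition of rad50EPP+ yeast. Reference: vehicle-treated controls. Screen uses strains with defined genetic alterations in DNA damage repair or cell cycle control.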

[4] = NCI Yeast Anticancer Drug Screen. Data for the mgt1 strain (AID 153); settings: S. cerevisiae mgt1 mutant growth inhibition, active compounds read high
Method in brief: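 Compounds were applied to mgt1 mutant yeast, and growth was then compared against vehicle-treated control cultures to give percent inhibition.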

[5] = NCI Yeast Anticancer Drug Screen. Data for the rad50 strain (AID 155);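 also: 0% = growth of vehicle-only cultures of the same strain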; settings: S. cerevisiae rad50 strain growth inhibition, active compounds read high
Method in brief: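 DNA repair mutant yeast, compound exposure, growth read-out; inhibition is taken relative to vehicle.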

[6] = NCI Yeast Anticancer Drug Screen. Data for the mec2-1 strain (AID 157); settings: S. cerevisiae mec2-1 strain, active compounds read high
Method in brief: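 Compounds were applied to mec2-1 yeast cells. Their growth was then compared with that of vehicle-treated cultures to give growth inhibition.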

[7] = NCI Yeast Anticancer Drug Screen. Data for the rad14 strain (AID 159);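 also: 0% = growth of vehicle-treated control cultures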; settings: S. cerevisiae rad14 strain growth inhibition, active compounds read high
Method in brief: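 DNA repair-defective yeast, compound-exposed; % growth inhibition derived by comparison with vehicle-treated controls.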

[8] = NCI Yeast Anticancer Drug Screen. Data for the sgs1 mgt1 strain (AID 161);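 also: 0% = growth of cultures given vehicle only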; settings: S. cerevisiae sgs1 mgt1 strain, active compounds read high
Method in brief: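 Growth of a repair-deficient yeast mutant was monitored after compound treatment and expressed as inhibition relative to vehicle-treated cultures.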

[9] = NCI Yeast Anticancer Drug Screen. Data for the CLN2oe strain (AID 163);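 also: 0% = growth of vehicle-only control cultures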; settings: S. cerevisiae CLN2oe strain, active compounds read high
Method in brief: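 Cells of an engineered yeast line with disturbed cell-cycle regulation are treated with compound. Inhibition of growth is then calculated relative to the vehicle-treated reference.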

[10] = NCI Yeast Anticancer Drug Screen. Data for the cln2 rad14 strain (AID 165);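 also: 0% = growth equal to vehicle treated cultures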; settings: S. cerevisiae cln2 rad14 strain, active compounds read high
Method in brief: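 Strain: cln2 rad14 yeast, altered in cell cycle control and DNA damage repair. Read-out: growth inhibition vs vehicle.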

[11] = NCI Yeast Anticancer Drug Screen. Data for the bub3 strain (AID 167); settings: S. cerevisiae bub3 mutant strain, active compounds read high
Method in brief: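 In this screen, a yeast mutant lacking normal mitotic checkpoint function is challenged with compound. Relative growth versus vehicle gives the inhibition value.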

[12] = NCI Yeast Anticancer Drug Screen. Data for the wt2 strain (AID 169);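 also: 0% = growth of vehicle-treated yeast cultures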; settings: S. cerevisiae wt2 strain growth inhibition, active compounds read high
Method in brief: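 Growth of compound-treated yeast is measured and expressed as inhibition relative to vehicle-only controls.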

[13] = NCI Yeast Anticancer Drug Screen. Data for the mlh1 strain (AID 171);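 also: 0% = growth of vehicle-treated control cultures of the same strain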; settings: S. cerevisiae mlh1 strain growth inhibition, active compounds read high
Method in brief: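 Test agents were incubated with yeast bearing a defined DNA damage repair or cell cycle control alteration; values are growth inhibition normalised to vehicle-treated cultures.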

[14] = NCI Yeast Anticancer Drug Screen. Data for the sgs1 strain (AID 173);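 also: 0% = growth of vehicle-only control cultures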; settings: S. cerevisiae sgs1 mutant, active compounds read high
Method in brief: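 Strain with an altered DNA repair or cell cycle pathway exposed to compound. Growth then measured. Value = inhibition versus vehicle control.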

[15] = NCI Yeast Anticancer Drug Screen. Data for the mlh1 rad18 strain (AID 175); settings: S. cerevisiae mlh1 rad18 strain growth inhibition, active compounds read high
Method in brief: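 A repair-deficient yeast strain is exposed to test compound, and growth is scored relative to vehicle-treated controls.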

[16] = NCI Yeast Anticancer Drug Screen. Data for the rad18 strain (AID 177); settings: S. cerevisiae rad18 mutant growth inhibition, active compounds read high
Method in brief: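 DNA-repair-defective yeast; compound treatment; growth inhibition scored against vehicle.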

[17] = at 5.0 µM (retest, dose inferred, filed as 0.5)
[18] = at 50.0 µM (retest, dose inferred, filed as 5.0)

Measured: growth inhibition

c1ccc(N=c2nc(N3CCOCC3)ss2)cc1
inactive: [1]; at 1.2 µM -3% | [1]; at 3.7 µM 3% | [1]; at 11.0 µM 27% | [2]; at 1.2 µM -3% | [2]; at 3.7 µM 4% | [2]; at 11.0 µM 15% | [3]; at 1.2 µM -5% | [3]; at 3.7 µM 2% | [3]; at 11.0 µM 19% | [3]; at 33.0 µM 56% | [4]; at 1.2 µM -3% | [4]; at 3.7 µM 11% | [5]; at 1.2 µM -6% | [5]; at 3.7 µM 6% | [5]; [17] 19% | [5]; at 11.0 µM 51% | [6]; at 1.2 µM -4% | [6]; at 3.7 µM 7% | [6]; [17] 14% | [6]; at 11.0 µM 37% | [7]; at 1.2 µM -3% | [7]; at 3.7 µM 13% | [7]; at 11.0 µM 61% | [8]; [17] 58% | [9]; at 1.2 µM -11% | [9]; at 3.7 µM -13% | [9]; at 11.0 µM 3% | [10]; [17] -5% | [11]; at 1.2 µM -5% | [11]; at 3.7 µM 5% | [11]; [17] 8% | [11]; at 11.0 µM 56% | [12]; at 1.2 µM -1% | [12]; at 3.7 µM 18% | [12]; at 11.0 µM 53% | [13]; at 1.2 µM -1% | [13]; at 3.7 µM 14% | [14]; at 1.2 µM 7% | [14]; at 3.7 µM 37% | [15]; [17] 26% | [16]; at 1.2 µM 0% | [16]; at 3.7 µM 18% | [16]; at 11.0 µM 64%
active: [1]; at 33.0 µM 98% | [1]; at 100.0 µM 99% | [2]; at 33.0 µM 98% | [2]; at 100.0 µM 98% | [3]; at 100.0 µM 99% | [4]; at 11.0 µM 71% | [4]; at 33.0 µM 99% | [4]; at 100.0 µM 99% | [5]; at 33.0 µM 99% | [5]; [18] 99% | [5]; at 50.0 µM 98.6% | [5]; at 100.0 µM 99% | [6]; at 33.0 µM 99% | [6]; [18] 100% | [6]; at 50.0 µM 99.7% | [6]; at 100.0 µM 99% | [7]; at 33.0 µM 99% | [7]; at 100.0 µM 99% | [8]; [18] 100% | [8]; at 50.0 µM 98.7% | [9]; at 33.0 µM 87% | [9]; at 100.0 µM 98% | [10]; [18] 99% | [10]; at 50.0 µM 93.4% | [11]; at 33.0 µM 99% | [11]; [18] 99% | [11]; at 50.0 µM 99.3% | [11]; at 100.0 µM 99% | [12]; at 33.0 µM 98% | [12]; at 100.0 µM 99% | [13]; at 11.0 µM 73% | [13]; at 33.0 µM 99% | [13]; at 100.0 µM 99% | [14]; at 11.0 µM 87% | [14]; at 33.0 µM 99% | [14]; at 100.0 µM 99% | [15]; [18] 98% | [15]; at 50.0 µM 98.4% | [16]; at 33.0 µM 99% | [16]; at 100.0 µM 94%
